Records with an inconclusive call do not appear. Entries that show only a call come without a potency. Activity calls are given as the source filed them. The call rests on the fitted dose curve; in most records, active means well fitted activation curve with a large enough effect in the repeat runs; inconclusive means weak or mixed curves; inactive means flat fitted curve, though single readings scatter.

Consider 40 compounds from PubChem BioAssay (Tox21).

The assay is described as follows: A CellTox Green Cytotoxicity Assay to monitor cytotoxicity in HepG2 cells - 40 hour (AID 1224879). Further: nearly all actives have a fitted effect of over 40% in size. As to conditions: CellTox Green fluorescence; series mostly up to 76.8 µM. The source says: National Center for Advancing Translational Sciences [NCATS]
NIH Chemical Genomics Center [NCGC]
U.S. Environmental Protection Agency [EPA]
National Institutes of Environmental Health Sciences [NIEHS]
National Toxicology Program [NTP]
Cell-based models are critical for drug discovery. Determining the natural cytotoxic effects resulting from test compounds is an essential research activity. A CellTox Green Cytotoxicity Assay to monitor cytotoxicity in real time of continues cell culture during 40 hours of the compound treatment was used to screen Tox21 10K library compounds in HepG2 cells. CellTox Green Cytotoxicity Assay is a nonlytic, homogeneous, biofluorescent method to measure cytotoxicity in cell culture after experimental manipulation. The assay system uses a proprietary asymmetric cyanine dye that is excluded from viable cells but preferentially stains the dead cell's DNA. […] Viable cells produce no appreciable increases in fluorescence. Therefore, the fluorescence signal produced by the binding interaction with dead cell DNA is proportional to cytotoxicity.
The mixture of HepG2 cell suspension and reagents were dispensed at 600cells/6 ul/well in 1536-well tissue culture treated black solid bottom plates using a Multidrop dispenser. After the assay plates were incubated at a 37 C/5% CO2 incubator for 5 hours, 23 nL of compounds dissolved in DMSO, positive and negative controls was transferred to the assay plate by a pintool work station. The plates were incubated at 37 C for 40 hours. The fluorescence intensity were measured at 0h, 8h, 16h, 24h, 32h and 40h time points using ViewLux plate reader during compound treatment.
As for `OCC1(CO)COCOC1`, the Potency result was “inactive”.
Same read-out and setting: the entry for `CC(=O)O[Si](C)(OC(C)=O)OC(C)=O` is “inactive”.
For the compound `Cn1c(=O)c2[nH]c(Br)nc2n(C)c1=O`, the Potency entry was “inactive”.
As for `COc1nc(N)nc2nc[nH]c12`, the Potency entry is “inactive”.
`Cc1ccc(C(C)NC(=O)[C@@H](NC(=O)OC(C)C)C(C)C)cc1` (stereo not given in full): the Potency result was “inactive”.
Still for that read-out and setting: the result for `C[C@@H](O)C(=O)O` reads “inactive”.
On to `CC(C)(C)NC[C@H](O)COc1cccc2c1CCCC2=O`, for which the Potency result is “inactive”.
On the same count and under the same terms, the entry for `CC(C)C1OCCN1CCOC(=O)NCCCCCCNC(=O)OCCN1CCOC1C(C)C` (stereo not given) is “inactive”; for `CC1(C)[C@H]2CC[C@](C)(C2)[C@H]1O` it is “inactive”; for `CC(=O)C1C(=O)C=C(C)OC1=O` (stereo not given) it is “inactive”.
As for `CCCCCCCCCCCCCCCCCCOCCO`, the cytotoxicity increase was 2.96% [at 15.8 µM] (inactive).
Regarding `COP(=O)(O)OP(=O)(O)OC`, the Potency entry is “inactive”.
`CCCCCCCCCCOC(C)=O`: the Potency entry is “inactive”.
As to `O=C1c2ccccc2C(=O)c2cc(Cl)ccc21`, the cytotoxicity increase was 1.15% [at 6.97 µM] (inactive).
As to `[O]=[Mo](=[O])=[O]`, the cytotoxicity increase is -15% [at 15.8 µM] (inactive).
On the same count and under the same terms, the result for `CC1(C)CC(OC(=O)CCCCCCCCC(=O)OC2CC(C)(C)NC(C)(C)C2)CC(C)(C)N1` reads -12% [at 15.8 µM] (inactive).
Regarding `CC(C)OC(=O)CCC(=O)OC(C)C`, the Potency result is “inactive”.
The same measure, in the same setting: the entry for `ONc1ccccc1` is “inactive”; for `CCCC(=O)Nc1ccc(OCC(O)CNC(C)C)c(C(C)=O)c1` (stereo not given) it is “inactive”.
For the compound `CN(C)CCN(C)CCO`, the Potency result was “inactive”.
Turning to `COc1ccc2c(c1)c1c3n2CCN(C)C3=NCC1`, the Potency result is “inactive”.
Take `Cc1ccc(C(=O)O)cc1[N+](=O)[O-]`: the Potency result was “inactive”.
Same read-out and setting: the entry for `CCOc1cccc(N)c1` is “inactive”.
`Cc1ccc2c(c1)C(=O)c1ccccc1C2=O`: the Potency result is “inactive”.
As for `CCOc1ccccc1OCC1CNCCO1` (stereo not given), the Potency result is “inactive”.
On to `O=S(=O)(O)c1ccc2c(N=Nc3ccc(S(=O)(=O)O)c4ccccc34)c(O)c(S(=O)(=O)O)cc2c1`, for which the cytotoxicity increase was -16.2% [at 6.97 µM] (inactive).
As for `CCCCCCCCCCCCCBr`, the Potency result is “inactive”.
As for `O=C(O)c1cc2ccccc2nc1C(=O)O`, the Potency result is “inactive”.
On the same count and under the same terms, the result for `O=Cc1cc2ccccc2o1` reads “inactive”; that for `CC(=O)CCc1ccc(OC(C)=O)cc1`, “inactive”.
For `CCCC(=O)OCCC(C)CCC=C(C)C` (stereo not given), the Potency result was “inactive”.
As for `CC1(C)Cc2cccc(N)c2O1`, the Potency result is “inactive”.
Turning to `CC(S)C(C)S` (stereo not given), the Potency result is “inactive”.
Consider `O=C1NC(c2ccccc2)(c2ccccc2)C(=O)N1COP(=O)(O)O`, for which the Potency entry was “inactive”.
On the same count and under the same terms, the entry for `O=C(O)CNC(=O)CNC(=O)CNC(=O)CSC(=O)c1ccccc1` is “inactive”.
On to `N[C@@H](CSCCCO)C(=O)O`, for which the cytotoxicity increase was -14.5% [at 15.8 µM] (inactive).
As for `C=CCCCC`, the Potency entry is “inactive”.
On the same count and under the same terms, the entry for `CCNC(=O)NCc1cccc(Cl)c1` is “inactive”; for `C=CCCCCCCCC` it is “inactive”; for `O=C(O)CCCCCC(=O)O` it is “inactive”.
